The whole screen tested about 10,000 compounds, of which about 5,600 (56%) were called active. Cut-off read from the data, not from the text of the source: active = inhibition above about 40%; inactive = the rest. The set was probably picked from earlier hits. The list is a sample of the results.
Each compound was assayed against Protein Mdm4 (Homo sapiens) + E3 ubiquitin-protein ligase Mdm2 (Homo sapiens) (UniProt O15151+Q00987) (assay: inhibition of human Mdm2/MdmX pairing – luminescence, single concentration, confirmation (AID 489028)). Conditions: Mdm2-MdmX binding, luminescent assay; at 8 µM; hits give high values.
Chain of Protein Mdm4 (Homo sapiens) + E3 ubiquitin-protein ligase Mdm2 (Homo sapiens) (O15151 whole entry, looked up): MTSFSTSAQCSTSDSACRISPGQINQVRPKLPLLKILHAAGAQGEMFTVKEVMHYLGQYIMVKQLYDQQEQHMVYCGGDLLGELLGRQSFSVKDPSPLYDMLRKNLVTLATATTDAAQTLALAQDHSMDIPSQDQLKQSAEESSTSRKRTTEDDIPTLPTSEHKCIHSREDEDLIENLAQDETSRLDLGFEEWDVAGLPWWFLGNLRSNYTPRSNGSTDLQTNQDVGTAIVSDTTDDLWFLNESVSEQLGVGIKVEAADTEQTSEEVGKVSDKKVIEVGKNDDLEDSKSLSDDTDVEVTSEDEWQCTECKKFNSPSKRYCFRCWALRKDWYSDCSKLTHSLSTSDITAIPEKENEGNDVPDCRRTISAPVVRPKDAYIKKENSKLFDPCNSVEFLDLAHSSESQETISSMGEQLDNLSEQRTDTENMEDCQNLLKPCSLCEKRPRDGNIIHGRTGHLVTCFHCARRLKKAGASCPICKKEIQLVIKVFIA
Chain of Protein Mdm4 (Homo sapiens) + E3 ubiquitin-protein ligase Mdm2 (Homo sapiens) (Q00987 whole entry, looked up): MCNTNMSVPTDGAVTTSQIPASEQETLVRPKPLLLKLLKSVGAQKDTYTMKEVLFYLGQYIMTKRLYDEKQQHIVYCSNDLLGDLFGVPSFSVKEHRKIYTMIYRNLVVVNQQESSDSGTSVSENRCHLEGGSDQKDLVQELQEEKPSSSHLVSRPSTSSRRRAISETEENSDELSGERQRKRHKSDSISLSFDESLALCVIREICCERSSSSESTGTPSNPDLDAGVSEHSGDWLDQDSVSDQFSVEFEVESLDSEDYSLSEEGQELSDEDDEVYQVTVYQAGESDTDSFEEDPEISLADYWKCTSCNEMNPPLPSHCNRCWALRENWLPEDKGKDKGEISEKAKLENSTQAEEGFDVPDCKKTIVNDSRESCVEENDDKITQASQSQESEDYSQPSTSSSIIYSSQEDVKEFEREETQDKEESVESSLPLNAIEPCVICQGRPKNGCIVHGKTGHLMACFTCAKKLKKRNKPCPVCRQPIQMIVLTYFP

| SMILES | inhibition |
| --- | --- |
| Cn1cc([N+](=O)[O-])c(C(=O)Nc2cnn(Cc3ccc(F)cc3)c2)n1 | 57.5% (active) |
| N#Cc1cccc(NC(=O)COC(=O)c2ccccc2C(=O)c2ccc(Cl)c([N+](=O)[O-])c2)c1 | 98.9% (active) |
| COc1ccc(-c2nc3cc(C)ccn3c2NC2CCCCC2)cc1SC1CCCCC1 | 19.9% (inactive) |
| Cc1nnc(NC(=O)Nc2ccc(Cl)c(Cl)c2)s1 | 86.5% (active) |
| CCSc1nsc(NC(=O)Nc2cccc(C(C)=O)c2)n1 | 40.8% (active) |
| COc1cc2c(cc1NC(=O)COC(=O)/C=C/c1ccccc1)oc1ccccc12 | -6.7% (inactive) |
| CCOC(=O)c1ccc(NC(=O)c2c(NCc3ccccc3)[nH]c(=O)[nH]c2=O)cc1 | 12.4% (inactive) |
| CN(C)c1ccnc2sc3c(=O)n(Cc4ccccc4)cnc3c12 | 64.7% (active) |
| CN(c1ccccc1)S(=O)(=O)c1cc(C(=O)N2CCN(c3ncccn3)CC2)ccc1Cl | 50.1% (active) |
| O=C(N/N=C/c1sc(N2CCCCC2)nc1-c1cccs1)c1cccnc1 | 25.3% (inactive) |
| OCCCNc1nccc(-c2cc(Nc3cccc(Cl)c3)ncn2)n1 | 99.8% (active) |
| O=C(/C(=C/c1cccc(Cl)c1)c1nc2ccccc2[nH]1)c1ccccc1 | 43.5% (active) |
| COc1ccc(C(C[N+](=O)[O-])n2nc(C)cc2C)cc1 (stereo unspecified) | 9.85% (inactive) |
| O=C1/C(=C\c2ccccc2Cl)SC(=S)N1CCC(=O)N1CCCc2ccccc21 | 60.8% (active) |
| COc1cc(SC)ccc1C(=O)Nc1nc(C)cs1 | 57.5% (active) |
| O=C(CCCN1C(=O)/C(=C/c2cccs2)SC1=S)Nc1ccc(O)cc1 | 61.5% (active) |
| Cc1cccc(-c2nc3ccc(C(=O)NCCN4CCN(C)CC4)cc3nc2-c2cccc(C)c2)c1 | 28.6% (inactive) |
| COc1cccc(CNC(=O)Cc2csc(Nc3nc(=S)[nH]c4ccccc34)n2)c1 | 15.8% (inactive) |
| O=C(N/N=C\c1cc2c(cc1Cl)OCO2)c1ccc(Br)s1 | 57.1% (active) |

| SMILES | inhibition |
| --- | --- |
| CCn1c(O)c(N=NC(=O)c2cccc(S(=O)(=O)N3CCCCC3)c2)c2ccccc21 | 36.7% (inactive) |
| COc1ccc(C(C(=O)NC2CCCCC2)N(C(=O)CCl)c2ccccc2Cl)cc1 (stereo unspecified) | 100% (active) |
| O=C(Nc1ccc(Cl)cc1)Nc1nnc(/C=C/c2ccccc2)s1 | 81.4% (active) |
| COc1ccc2sc(-c3ccccc3OC)c(-c3ccc(OCCN4CCCC4)cc3)c2c1 | 5.35% (inactive) |
| COc1cc(NC(=O)c2[nH]cnc2C(N)=O)cc(C(=O)Nc2cccc(C(F)(F)F)c2)c1 | 63.5% (active) |
| CSc1nc(N(C)NC(=O)c2cccc(C)c2)c2ccccc2n1 | 57.7% (active) |
| CCc1ccc(N(CC)c2ncnc3nc[nH]c23)cc1 | 52.4% (active) |
| O=[N+]([O-])c1c(NCCO)cc(Sc2nc3ccccc3s2)c2nonc12 | 96.7% (active) |
| O=C(Nc1ccc2ccccc2c1)Nc1ccc2snnc2c1 | 47.5% (active) |
| Cc1cc(C(=O)COc2ccccc2[N+](=O)[O-])c(C)n1-c1cccc(S(=O)(=O)N2CCOCC2)c1 | 58.5% (active) |
| CN(NC(=O)c1ccccc1F)c1nc(C(F)(F)F)nc2ccccc12 | 57% (active) |
| COc1ccc(CCn2c(=N)c(C(=O)NCC3CCCO3)cc3c(=O)n4cccc(C)c4nc32)cc1OC (stereo unspecified) | 48.1% (active) |
| CN(Cc1ccccc1)CC(O)COc1ccc(CNCc2cc3ccccc3s2)cc1 (stereo unspecified) | 32.6% (inactive) |
| Cc1ccc2[nH]c(=O)c(CN(CCCN(C)C)C(=O)Nc3cccc(Cl)c3)cc2c1 | 44.1% (active) |
| CC(C)=CCCC1(C)C=Cc2c(ccc3c2[nH]c2cc(O)c(C)cc23)O1 (stereo unspecified) | 20.9% (inactive) |
| N#Cc1ccc(C(=O)Nc2cccc3cccnc23)c(F)c1 | 1.3% (inactive) |
| CCOc1cc(/C=C/c2nc3ccccc3c(=O)[nH]2)cc(Br)c1OC | 69.5% (active) |
| COc1ccccc1-n1nnnc1S(=O)(=O)Cc1ccc(Cl)cc1 | 74.9% (active) |
| O=C(Nc1cccc(C(F)(F)F)c1)c1ccc(N2CCNCC2)c([N+](=O)[O-])c1 | 8.6% (inactive) |

| SMILES | inhibition |
| --- | --- |
| Cc1ccc(-c2nn(C(C)(C)C)c3ncnc(N)c23)cc1 | 67% (active) |
| COC(=O)Cc1[nH]n(-c2nc3ccccc3s2)c(=O)c1C(C)=Nc1ccc(OC)cc1 | 89.3% (active) |
| COC(=O)C1=CN(C)C=C(C(=O)OC)C1c1ccc(Cl)cc1Cl | 3.05% (inactive) |
| O=C1Nc2cc(C(=O)N3CCC(N4CCCCC4)CC3)ccc2S/C1=C\c1ccccc1 | 27.8% (inactive) |
| Cc1[nH]nc(-c2ccc(OCc3cnn(-c4ccccc4)c3)cc2O)c1Oc1ccc(Cl)cc1 | 25.5% (inactive) |
| CC(=O)Nc1ccc(NC(=O)C2CCCN(S(=O)(=O)c3ccc(Cl)cc3)C2)cc1 (stereo unspecified) | 3.65% (inactive) |
| Cc1cc2oc3ccc(NCCC4CCCN4C)cc3c(=O)c2cc1C (stereo unspecified) | 1.8% (inactive) |
| CC(C)c1ccccc1OCC(O)CN(CC(O)COc1cccc2ccccc12)C(C)C (stereo unspecified) | 29.8% (inactive) |
| COc1ccc(OC)c(C2C3=C(N=c4s/c(=C\c5cccc(O)c5)c(=O)n42)c2ccccc2CC3)c1 (stereo unspecified) | 28.1% (inactive) |
| O=C(CCl)Nc1cccc(CP(=O)(c2ccccc2)c2ccccc2)c1 | 93.8% (active) |
| O=C(NCC#CCSc1nnc(-c2cccc3ccccc23)o1)c1cccs1 | 83.7% (active) |
| CC1CN(C(=O)CCC(=O)NCCCN2CCC(Cc3ccccc3)CC2)c2cc(Cl)ccc2O1 (stereo unspecified) | 56.8% (active) |
| C=CCn1c(SCc2c(C)noc2C)nc2sc3c(c2c1=O)CCC(C)C3 (stereo unspecified) | 57.9% (active) |
| Cn1nc(-c2ccccc2)c(CSc2cccc(Cl)c2)c1Cl | 48.5% (active) |
| COc1ccc(Cc2nnc(N/N=C/c3ccccc3O)[nH]c2=O)cc1OC | 76.2% (active) |
| Brc1ccc2ncnc(NCc3cccnc3)c2c1 | 68.7% (active) |
| Clc1cccc(Cl)c1OCCOCCNCc1ccccc1 | 86% (active) |
| O=C(/C=C/c1ccccc1)Nc1nnc(SCC(=O)c2ccc3ccccc3c2)s1 | 2.95% (inactive) |

From PubChem BioAssay AID489028 (Sanford-Burnham Center for Chemical Genomics, 2010)
